# Assay results: PubChem BioAssay AID743143 (Broad Institute, 2013)
# Measured potencies and affinities stand elsewhere. Activity calls are given as the source filed them.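 How the source made its calls: active means falling signal curve whose fitted half-maximal dose lies at or below the top valid tested dose; inconclusive means flat fit showing 30 to 70% loss, or poor fit; inactive means rising signal, flat within 30%, or half-maximal dose above top.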
# Experiment: HepG2 cell cytotoxicity, dose response, cytotoxicity control, ATP luminescence, dry powder, Set4 (AID 743143)
# Conditions: HepG2 viability, CellTiter-Glo ATP luminescence, 72 h; series mostly up to 26 µM; activity change, negative = cytotoxicity: at the top concentration
row,Structure (SMILES),"activity change, negative = cytotoxicity"
1,CC(=O)NCCC(=O)N[C@@H]1CCCc2ccccc21,-4.47% (inactive)
2,NCCC(=O)N[C@@H]1CCCc2ccccc21,18.8% (inactive)
3,O=C(CCNC(=O)c1ccc(F)cc1)N[C@@H]1CCCc2ccccc21,10.7% (inactive)
4,Cc1ccc(C(=O)NCCC(=O)N[C@@H]2CCCc3ccccc32)cc1,-0.842% (inactive)
5,O=C(CCNC(=O)c1ccc(Cl)c(Cl)c1)N[C@@H]1CCCc2ccccc21,-13.4% (inactive)
6,CC(NC(=O)CCNC(=O)c1ccc(Cl)cc1)c1ccc(F)cc1 (stereo not drawn),-1.19% (inactive)
7,CC(CC(=O)NC1CCCc2ccccc21)NC(=O)c1ccccc1 (stereo not drawn),-8.93% (inactive)
8,O=C(NC1CCOc2ccccc21)C1CCCN(C(=O)c2ccc(Cl)cc2)C1 (stereo not drawn),-10.2% (inactive)
9,O=C(CCNC(=O)c1ccc(Cl)cc1)N[C@@H]1CCc2ccccc21,10.8% (inactive)
10,O=C(CCNC(=O)c1ccc2c(c1)OC(F)(F)O2)N[C@@H]1CCCc2ccccc21,-0.347% (inactive)
11,COc1ccc(C(=O)NCCC(=O)N[C@@H]2CCCc3ccccc32)cc1,-11.5% (inactive)
12,O=C(CCNC(=O)c1ccc(C(F)(F)F)cc1)N[C@@H]1CCCc2ccccc21,-0.327% (inactive)
13,O=C(CCNC(=O)c1ccccc1)N[C@@H]1CCCc2ccccc21,5.01% (inactive)
14,O=C(CCNC(=O)c1ccc(Cl)cc1)N[C@H]1CCCc2ccccc21,-7.67% (inactive)
15,CC(CC(=O)N(C)C1CCCc2ccccc21)NC(=O)c1ccccc1 (stereo not drawn),-9.54% (inactive)
16,O=C(CCCNC(=O)c1ccc(Cl)cc1)N[C@@H]1CCCc2ccccc21,0.579% (inactive)
17,O=C(CCCNC(=O)c1ccc(OC(F)(F)F)cc1)N[C@@H]1CCCc2ccccc21,-5.35% (inactive)
18,CN(C(=O)CCNC(=O)c1ccc(F)cc1F)C1CCCc2ccccc21 (stereo not drawn),17.2% (inactive)
